# Assay outcomes deposited in PubChem BioAssay by The Scripps Research Institute Molecular Screening Center.
# Rows were chosen to be rich in hits. Some 1.8% of all compounds tested hit in one or more screens of this group.
# LYPLA1 inh – LYPLA1 (human) inhibition in PME1 counter-screen; recombinant LYPLA1, FP-Rh probe fluorescence polarization; inhibition, % at 5.9 µM; 320,000 tested, 0.16% active;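 active = inhibition above the mean of all tested compounds plus 3 SD, set per campaign, cut at about 14% in these data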;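 note: inhibitors block serine hydrolase probe labeling of LYPLA1 so polarization falls; 0% = enzyme with DMSO and 100% = wells lacking LYPLA1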
# PAD4 FP inh – blocks human protein arginine deiminase 4. Q9UM07. recombinant PAD4, RCA probe fluorescence polarization. inhibition, % at 6.36 µM. 330,000 tested, 0.41% active. AID 485272;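 active = percent inhibition above a cutoff equal to the mean of all tested compounds plus 3 SD, cut at about 15% in these data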;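 note: 0% = PAD4 with RCA probe and DMSO and 100% = probe without PAD4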
# Target sequence (Q9UM07 whole entry, looked up): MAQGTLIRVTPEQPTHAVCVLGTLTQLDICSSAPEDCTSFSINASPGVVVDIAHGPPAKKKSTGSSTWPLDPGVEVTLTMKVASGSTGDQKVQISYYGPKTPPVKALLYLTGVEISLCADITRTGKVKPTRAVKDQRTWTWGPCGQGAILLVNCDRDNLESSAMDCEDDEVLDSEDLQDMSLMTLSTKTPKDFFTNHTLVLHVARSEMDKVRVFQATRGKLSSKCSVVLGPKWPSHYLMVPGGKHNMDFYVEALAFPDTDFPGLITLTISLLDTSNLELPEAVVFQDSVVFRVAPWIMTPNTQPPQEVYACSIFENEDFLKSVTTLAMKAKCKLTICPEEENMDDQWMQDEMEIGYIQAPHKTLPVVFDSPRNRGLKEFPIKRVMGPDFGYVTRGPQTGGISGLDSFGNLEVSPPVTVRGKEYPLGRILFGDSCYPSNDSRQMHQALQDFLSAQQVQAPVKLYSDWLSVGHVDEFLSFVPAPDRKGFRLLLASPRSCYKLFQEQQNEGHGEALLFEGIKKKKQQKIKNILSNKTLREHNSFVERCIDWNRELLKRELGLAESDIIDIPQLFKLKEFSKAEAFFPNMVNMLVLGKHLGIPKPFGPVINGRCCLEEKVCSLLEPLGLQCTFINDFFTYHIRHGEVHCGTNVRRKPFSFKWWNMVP
# Fam108B inh – Fam108B inhibition, counter-screen for RBBP9 inhibitors; recombinant Fam108B, FP-Rh probe fluorescence polarization; inhibition, % at 9.51 µM; 300,000 tested, 0.33% active; AID 1947;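 active = inhibition above the screen mean inhibition plus 3 SD, computed separately per campaign, cut at about 18% in these data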;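 note: inhibitors lower polarization as less probe binds the enzyme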
# PME-1 inh – PME-1 (human) inhibition | inhibition, % at 5.9 µM | AID 2130 | 320,000 tested, 0.53% active | recombinant PME-1, FP-Rh probe fluorescence polarization | Q9Y570;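 active = inhibition above the campaign mean of all compounds plus 3 SD, cut at about 26% in these data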;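 note: competitive labeling of PME-1 active site by serine hydrolase directed probe; 0% = PME-1 with DMSO and 100% = wells lacking PME-1 enzyme; inhibitors block probe labeling so polarization falls and inhibition rises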
# LYPLA2 inh – counter-screen for PME1 inhibitors: inhibitors of human LYPLA2 | O95372 | recombinant LYPLA2, FP-Rh probe fluorescence polarization | inhibition, % at 5.9 µM | 320,000 tested, 0.38% active | AID 2177;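 active = inhibition above the screen-wide mean plus 3 SD, limit set per campaign, cut at about 26% in these data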;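 note: 0% = LYPLA2 with DMSO and 100% = wells lacking LYPLA2 enzyme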
# GSTO1 counter – blocks human GSTO1 in RBBP9 counter-screen; P78417; recombinant GSTO1, activity-based probe fluorescence polarization; inhibition, % at 5.96 µM; 300,000 tested, 1.1% active;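 active = inhibition above the campaign mean inhibition plus 3 SD, cut at about 35% in these data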;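 note: 0% = GSTO1-1 with DMSO and 100% = wells lacking GSTO1-1 enzyme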
# LYPLA2 conf – LYPLA2 (human) inhibition, confirmation counter-screen | shares compounds with LYPLA2 inh | recombinant LYPLA2, FP-Rh probe fluorescence polarization | inhibition, % at 5.9 µM | 1,100 tested, 72% active | AID 2232;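 active = mean inhibition across replicates above the hit cutoff set in the primary screen, cut at about 26% in these data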;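 note: blocked labeling of the enzyme by serine hydrolase FP-Rh probe lowers polarization; 0% = enzyme with DMSO and 100% = wells lacking LYPLA2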
# Numbers without * were called inactive; nt = no result given.
SMILES,LYPLA1 inh,PAD4 FP inh,Fam108B inh,PME-1 inh,LYPLA2 inh,GSTO1 counter,LYPLA2 conf
COc1ccc(C)cc1NC(=O)C1CCN(C(=O)c2ccc(C(C)(C)C)cc2)CC1,10,-1,-2,2,41*,-1,44*
Cc1cc(C)nc(NN=C(c2ccccc2)c2ccccc2)n1,-1,-6,-4,-6,-1,-2,nt
NC(=S)N/N=C/c1ccccc1OCCSc1ccc(Cl)cc1,-19,-3,-16,-19,-16,-5,nt
Cc1cc(C)cc(N(CC(=O)NC2CCCCC2)C(=O)CCCC(=O)Nc2ccccn2)c1,3,-3,2,1,-2,8,nt
O=C1COc2ccc(S(=O)(=O)Nc3cccc(Cl)c3)cc2N1,-4,-4,1,-3,2,23,nt
CS(=O)(=O)c1ccc(Cl)c(NC(=O)CNC(=O)c2ccc3c(c2)OCO3)c1,nt,3,nt,nt,nt,nt,nt
O=C(O)c1ccc(N=Cc2nc(-c3ccco3)oc2O)cc1,1,-3,7,5,31*,7,37*
O=C(NCc1cccnc1)c1ccc(NC(=O)c2ccc([N+](=O)[O-])cc2)cc1,6,-5,-6,6,37*,5,30*
CC(C)/C=C/CN1CCC(Oc2ccc(C(=O)N3CCCC3)cc2)CC1,0,-4,2,1,60*,4,5
O=C(CSc1nc2ccccc2o1)N/N=C/c1ccccc1,3,-4,-3,-1,6,1,nt
O=C(CCCN1C(=O)c2cccc3cccc(c23)C1=O)N1CCN(c2ccccc2)CC1,6,-6,-7,-2,37*,-2,40*
CCOC(=O)C1(C)C=C(Nc2ccc(C)cc2)C(=O)N1c1ccc(C)cc1 (configuration not stated),1,-5,3,5,27*,-1,-2
CC1(NC(=O)Cc2csc(-c3ccc(Cl)cc3)n2)CCS(=O)(=O)C1 (configuration not stated),nt,0,nt,nt,nt,nt,nt
COCCCNc1nc2ccccc2[nH]c1=O,-3,-4,1,-2,-7,-2,nt
COc1ccc(-c2[nH]ncc2CNCC(C)(C)N2CCOCC2)cc1F,-1,-3,5,2,0,5,nt
COc1ccc([N+](=O)[O-])cc1/C=N/Nc1nc(N2CCCCC2)nc(N2CCCCC2)n1,0,-3,-5,-2,-9,0,nt
Cc1ccc(C)c(NC(=O)CCN2CCC(C)CC2)c1,3,-3,2,1,7,0,nt
CC1=C(C#N)C2(O)C(=O)c3ccccc3C2(O)N1 (configuration not stated),-6,-7,-3,-7,3,2,nt
C=CCn1c(SCc2ccc(C(=O)O)cc2)nc2sc(C)c(C)c2c1=O,-1,-3,-1,-3,43*,-1,37*
CC(=O)c1ccc(OCc2cc(C(=O)NC(C)c3cnn(C)c3)no2)cc1 (configuration not stated),5,1,0,-3,30*,6,22
CCOC(=O)c1cc(-c2cccnc2)nn1-c1ccccc1C,-1,-4,2,-4,-1,7,nt
O=C1c2ccc(Oc3ccc4c(c3)C(=O)N(CCCO)C4=O)cc2C(=O)N1CCCO,4,-2,2,-3,29*,-9,15
Cc1ccc(NC(=O)c2ccccc2OCC(=O)Nc2ccccc2F)cc1S(=O)(=O)N(C)C,-39,-3,nt,-72,-71,nt,nt
N#C/C(=C\c1ccc(N2CCOCC2)c([N+](=O)[O-])c1)c1nc2ccccc2[nH]1,12,-5,11,15,31*,4,53*
Cc1cc(Br)c(NC(=O)Cn2c([N+](=O)[O-])cnc2C)cc1C,-3,4,2,-4,3,4,nt
SMILES,LYPLA1 inh,PAD4 FP inh,Fam108B inh,PME-1 inh,LYPLA2 inh,GSTO1 counter,LYPLA2 conf
Clc1ccc(Oc2cccc(/C=N/n3cnnc3)c2)cc1,9,7,-3,3,37*,13,32*
COc1ccccc1NC(=O)CCn1c(=O)c2cccn2c2ccccc21,-2,-1,1,2,26*,7,-5
COc1cccc(CNC(=O)C2CCC(CNS(=O)(=O)c3cccc4nsnc34)CC2)c1 (configuration not stated),1,1,0,-3,26*,2,46*
CCOC(=O)c1c(C)n(-c2ccc(C)cc2)c2c(CC(C)=O)c(Br)c(OC)c(O)c12,0,-6,2,-1,-1,2,nt
O=C1c2cccc3cccc(c23)C(=O)N1CC1CCN(CC(O)COc2ccc3ccccc3c2)CC1 (configuration not stated),3,3,-7,-5,47*,-7,38*
O=C(Nc1cc(S(=O)(=O)N2CCCCC2)ccc1N1CCOCC1)c1cc(=O)[nH]c2ccccc12,-2,2,1,3,32*,2,27*
N#CC1=C(N)Oc2cc(O)c(Cl)cc2C1c1ccccc1F (configuration not stated),0,-1,3,0,5,-3,nt
O=C(N=NC(=O)c1ccc2c(O)n(CC3CCCO3)c(O)c2c1)c1cccnc1 (configuration not stated),2,3,2,4,3,2,nt
CSc1cccc(CN2CCC(Oc3ccc(C(=O)N4CCCCC4)cc3)CC2)c1,4,8,-1,4,31*,3,9
N#C/C(=C(/O)c1ccco1)c1nc2ccccc2s1,3,-5,5,-2,-2,-26,nt
O=C(NNc1ccccc1[N+](=O)[O-])Nc1cccc(Cl)c1,-1,3,5,4,40*,5,46*
Cc1ccc(N2C(=O)c3ccc(C(=O)N4CCN(Cc5ccccc5)CC4)cc3C2=O)cc1,2,-1,1,2,33*,6,27*
COc1ccc(C(CNC(=O)CN(C)S(=O)(=O)c2ccc(C)cc2)N2CCCC2)cc1 (configuration not stated),nt,-1,nt,nt,nt,nt,nt
O=[N+]([O-])c1ccc(Oc2cccc3cccnc23)c(Cl)c1,-4,2,1,4,28*,-5,16
